# Screening data as filed in PubChem.
# In the library only some 19% were active in any assay of this set; here they are far more common.
# TDP1 cell noCPT: qHTS for Inhibitors of human tyrosyl-DNA phosphodiesterase 1 (TDP1): qHTS in cells in absence of CPT; DT40 Tdp1-/- hTDP1 cells, no CPT, ATP luminescence, 48 h; Potency, µM (highest dose often 46.2 µM), for inactives: at the highest dose activity change, negative = growth inhibition, actives largely listed as inhibitors; hit rate 15% among 420,000; further: potency means the concentration at half of the fitted maximal effect; nearly all actives have a fitted effect of over 55% in size
#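 A cellular qHTS used chicken DT40 cells lacking endogenous Tdp1 but carrying stably transfected human TDP1. Compounds were applied without camptothecin, and cell growth kinetics were judged by ATP-dependent luminescence after ≥48 hr.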
# HT1080 IDH1KD tx: kills HT-1080 cells with IDH1 knockdown | hit rate 2% among 360,000 | HT-1080 IDH1 knockdown viability, ATP luminescence, 48 h | Potency, µM (top dose mostly 46.1 µM), for inactives: at the highest dose activity, negative = toxicity, usual class: cytotoxic;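 further: potency means the concentration at half of the fitted maximal effect; 0% = DMSO wells and -100% = cell-free medium wells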
#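 Assay cells: HT-1080 with IDH1 knockdown, 750 per well, RPMI/5% FBS. Exposure: 48 h at 37 °C following 2 h pre-incubation. Read: CellTiter-Glo luminescence; fitted concentration-response, curve class assigned.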
# ELG1 repair inh: ELG1-dependent DNA repair inhibition; AID 504467; HEK293T ELG1-luciferase reporter, luminescence, 16 h; DNA damage induced by 5-fluorouridine; hit rate 2.3% among 330,000; Potency, µM (titrated, usually from 46.1 µM), for inactives: at the highest dose activity change, negative = inhibition, most hits filed as inhibitors; further: potency means the concentration at half of the fitted maximal effect; nearly all actives have a fitted effect of over 55% in size
#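 Overnight (16 hr) co-exposure of 2,000 cells/well to 5-fluorouridine and compound at 37 °C preceded detection. Luciferase was quantified via ONE-Glo luminescence; loss of signal denotes inhibition.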
# IL-1B inflam inh: inflammasome signaling inhibition, IL-1 beta readout; THP-1 LPS/ATP IL-1B secretion, AlphaLISA, 16 h; stronger effect = lower value; activity change, % at 57.5 µM; hit rate 4.7% among 360,000; AID 743279; in the data active means activity change below about -50%; inconclusive means mostly about -30% to -49%
#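 THP-1 cells pretreated 1 hr with compounds (up to 57.5 uM final), then stimulated with LPS (250 ng/mL final) plus ATP (1.25 mM final); secreted IL-1B measured by AlphaLISA after 16 hr, decreased signal indicating inhibition.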
# TDP1 cell CPT: DT40-hTDP1 cell growth loss with CPT; chicken DT40 Tdp1-/-;hTDP1 cells + 20 nM CPT, ATP luminescence, 48 h; Potency, µM (titrated, usually from 46.2 µM), inactives show at the highest dose activity change, negative = growth inhibition, usual class: inhibitors; hit rate 12% among 420,000; further: potency means the concentration at half of the fitted maximal effect; nearly all actives have a fitted effect of over 55% in size
#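 Cell growth measured by CellTiter-Glo luminescence after a minimum 48 h, 37 C compound exposure with 20 nM CPT in Tdp1-knockout DT40 cells stably expressing hTDP1, seeded 400/well; qHTS titration format.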
# HT1080NT lethal: kills 2HG-producing HT-1080-NT fibrosarcoma cells; HT-1080-NT fibrosarcoma viability, CellTiter-Glo ATP luminescence, 48 h; AID 686970; Potency, µM (doses to about 46.1 µM), for the others: at the highest dose activity, negative = less viability, actives largely listed as cytotoxic; hit rate 1.6% among 360,000;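 further: NT is the 2HG producing partner of a matched IDH1 knockdown line; potency means the concentration at half of the fitted maximal effect; 0% = DMSO-treated cells and -100% = media-only wells without cells; nearly all actives have a fitted effect of over 55% in size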
#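 Fibrosarcoma NT cells, 750 per well in 5% FBS RPMI, were exposed to compound for 48 hours. Viability: CellTiter-Glo luminescence.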
# * = called active by the depositor; ? = inconclusive; / = not tested or not shown; [ ] = dose if it differs, or a comment. Unless noted, the call rests on the fitted dose curve; in most records, active means well fitted curve in the direction sought with a large enough effect; inconclusive means small, poorly fitted or top-dose-only effect, or another doubt; inactive means no such curve, though single readings can be large; an effect the other way counts as inactive or inconclusive. Unless noted, on the % scale 0 is the no-effect control and ±100 the full control effect.
SMILES,TDP1 cell noCPT,HT1080 IDH1KD tx,ELG1 repair inh,IL-1B inflam inh,TDP1 cell CPT,HT1080NT lethal
COc1cc(C=c2c3ccccc3n3c2cc(-c2ccccc2)[n+]3C)cc(OC)c1OC,4.6µM*,?,/,-26,5.2µM*,-15%
CCN1CCN(C(=O)Cn2ncc3c4ccccc4n(Cc4c(C)cc(C)cc4C)c3c2=O)CC1,16µM*,/,/,/,?,/
CCS(=O)(=O)c1nc(S(=O)(=O)c2ccc(C)cc2)c(N2CC(C)OC(C)C2)s1 (stereo not given),?,0%,9%,-19,?,4%
CC(C)(C)OC(=O)N1CCCC(C(=O)Nc2ccc(C(=O)NC3CC3)cc2)C1 (stereo not given),8%,6%,/,2,11%,4%
CCOc1ccccc1N1CCN(C(=O)c2cc(S(=O)(=O)N(C)C)ccc2N2CCCC2)CC1,?,2%,?,5,?,-8%
CCOc1ccc(S(=O)(=O)Nc2ccc3oc(C)c(C(=O)OCCOC)c3c2)cc1,1.5µM*,/,/,/,1.8µM*,/
O=C(Cn1ncc2c3ccccc3n(Cc3cccc(Cl)c3)c2c1=O)NCCC1=CCCCC1,-20%,/,/,/,-5%,/
CCCCNc1nc(=S)n(-c2ccccc2)c(C)c1C(C)=O,23µM*,16µM*,13%,-91*,16µM*,?
O=C1C=C(c2cccc(O)c2)CCC1,-1%,10%,/,-3,2%,14%
CC(=O)c1cccc(N(C(=O)CNC(=O)c2ccco2)C(C(=O)NC2CCCC2)c2ccco2)c1 (stereo not given),-15%,6%,-1%,13,-9%,22%
COCCNC(=O)c1ccc(C2SCC(=O)N2CCc2ccccc2)cc1 (stereo not given),-2%,3%,18%,48,-23%,1%
O=C(Nc1ccccc1)C(=O)c1c[nH]c2ccccc12,-22%,-14%,?,8,-8%,-12%
CN(C)c1ccc(C=c2c3ccccc3n3c2c2c([n+]3C)CCCC2)cc1,0.33µM*,6.5µM*,/,-111*,0.41µM*,?
CCN(Cc1ccccc1)c1cc2c(c3c1ccn3C)C1CCC2C1 (stereo not given),23µM*,-6%,/,-6,23µM*,0%
CSC1=N/C(=C/c2cccnc2)C(=O)N1Cc1ccccc1,?,-1%,1%,/,-12%,4%
Oc1ccc2ccccc2c1C=NC12CN3CCN(CN(C3)C1)C2,?,-5%,-1%,25,13µM*,-2%
CCOc1ccc(-n2c(=O)c3c(C)c(C)sc3n(Cc3cc(=O)n4cc(Cl)ccc4n3)c2=O)cc1,?,/,/,/,-1%,/
COc1ccc(NC(=O)C2CCCN(c3nn4c(=O)cc(C)nc4s3)C2)c(OC)c1 (stereo not given),9%,4%,10%,-3,-17%,9%
C[C@@H]1CN([C@@H](C)CO)C(=O)Cc2cc(NC(=O)Nc3ccc(F)cc3)ccc2O[C@@H]1CN(C)Cc1ccc(Cl)c(Cl)c1,15µM*,?,?,-54*,?,18µM*
COc1ccc(S(=O)(=O)Nc2ccc(S(=O)(=O)NCC3CCCO3)cc2)cc1 (stereo not given),7%,0%,?,-16,-10%,2%
Cc1ccc(Cl)cc1N1CCN(C(=O)CN2C(=O)c3cccc4cccc2c34)CC1,-19%,-26%,21µM*,-13,-16%,-14%
Cc1ccc(CCNC(=O)CN(c2ccc(C)cc2)S(=O)(=O)c2c(C)noc2C)cc1,16µM*,9%,0%,-5,?,4%
N#Cc1c(N)n(-c2ccc(N)cc2)c2nc3ccccc3nc12,-28%,-4%,-4%,-24,16%,?
CN(C)S(=O)(=O)c1cccc(NC(=O)CCc2nc3sc4c(c3c(=O)[nH]2)CCCC4)c1,?,-15%,11µM*,-12,16µM*,-15%
CCOC(=O)CON1C(=O)C(=O)N(OCC(=O)OCC)C2CCCCC21 (stereo not given),12%,0%,-4%,0,2%,0%
SMILES,TDP1 cell noCPT,HT1080 IDH1KD tx,ELG1 repair inh,IL-1B inflam inh,TDP1 cell CPT,HT1080NT lethal
COc1cccc(CNC(=O)c2cnc3sc(N4CCCC4)nn3c2=O)c1OC,-15%,/,/,/,3%,/
CCOC(=O)C(C(=O)OCC)N(C#N)c1nc(C)cc(C)n1,-6%,9%[9.24 µM],5%,-4,-5%,6%
FC(F)(F)c1cc(N2CCOCC2)nc(-c2ccccc2)n1,?,-3%,1%,-10,?,-1%
OC[C@@H]1CN(Cc2cccs2)C[C@H](n2cnc3c(N4CCCC4)ncnc32)O1,-23%,3%,/,-12,-27%,8%
Cc1sc(N/N=C/c2cccs2)nc1-c1ccccc1,18µM*,-9%,?,0,?,-8%
COc1ccc2cc(C(=O)C3CCCN(C(=O)c4csnn4)C3)ccc2c1 (stereo not given),?,12%,?,-1,-20%,15%
CSc1nc(NCCOCCO)c2sc3nc(-c4ccco4)c4c(c3c2n1)CCC4,16µM*,-4%[9.24 µM],-18%,-14,18µM*,?
NC(=O)c1ccsc1NC(=O)COC(=O)Cc1ccsc1,?,0%,0%,14,?,-1%
Cc1cc(C)cc(-n2ncc3c2CCCC3NC(=O)c2ccccc2)c1 (stereo not given),?,-26%,/,-13,?,-5%
COc1cc(-c2cc(O)c(-c3ccc4ccccc4n3)c(=O)[nH]2)cc(OC)c1OC,15µM*,-26%,/,4,?,?
CCOC(=O)c1ccc(NC(=O)c2ccc3c(c2)c(C)c(C)n3Cc2ccc(F)cc2)cc1,8.2µM*,/,/,/,9.2µM*,/
CCOc1ccc(NC(=S)NNc2ccnc3cc(Cl)ccc23)cc1,13µM*,?,23µM*,-89*,?,?
COc1ccc(OC)c(C(C(=O)NC2CCCCC2)N(C(=O)c2ccccn2)c2cccnc2)c1 (stereo not given),-18%,0%,3%,-7,2%,-21%
